Measured values: PubChem BioAssay (NCATS)
Values joined by “and” are separate entries in the source; they are usually repeats but may differ in a detail not shown here. Identical values can stand only once. Results filed as inconclusive are left out. Active and inactive are the calls of the source. Unless noted, calls follow the shape of the dose curve; as a rule, active = well fitted curve in the direction sought with a large enough effect; inconclusive = small, poorly fitted or top-dose-only effect, or another doubt; inactive = no such curve, though single readings can be large; an effect the other way counts as inactive or inconclusive.

Tests used:
[1] = qHTS assay for small molecule agonists of the antioxidant response element (ARE) signaling pathway measured by Nrf2-dependant transcriptional activity - cell viability counter screen (AID 720653; active = well fitted curve in the direction sought with a large enough effect in the repeat runs; an effect the other way counts as inactive or inconclusive); settings: ARE-bla HepG2 viability, CellTiter-Glo ATP luminescence, 16 h; stronger effect = lower value
How it was run: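 ARE-bla HepG2 cells treated with compounds for 16 h at 37C; this counter screen measures viability as intracellular ATP by CellTiter-Glo luminescence after 30 min at room temperature.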

[2] = qHTS assay for cell viability of HEK293 cells (AID 743288); settings: ATP luminescence (CellTiter-Glo), 18 h; max response: stronger effect = lower value; also: nearly all actives have a fitted effect of over 50% in size
How it was run: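 Luminescent ATP quantitation served as the viability read-out. Cells (parental HEK293, 2,000/well) received compounds after at least 5 h at 37 C and were exposed for 18 h before a 30 min room-temperature reagent step.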

[3] = qHTS assay for cell viability of the p53RE-bla HCT-116 cell line (AID 743292); settings: p53RE-bla HCT-116 viability, ATP luminescence, 16 h; series mostly up to 95 µM; also: nearly all actives have a fitted effect of over 55% in size
How it was run: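 Intracellular ATP of p53RE-bla HCT-116 cells measured by luciferase luminescence following 16 h compound incubation at 37 C; DMSO-only wells served as vehicle controls.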

[4] = qHTS assay to identify small molecule inhibitors of chordoma cells - UCH-1 (AID 1259355); settings: UCH-1 chordoma viability, CellTiter-Glo, 48 h, combination, with auranofin plus four topoisomerase inhibitors; series mostly up to 46.1 µM; also: nearly all actives have a fitted effect of over 55% in size
How it was run: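 Cells (800/well) were seeded and left overnight at 37 C, 5% CO2, then treated with drugs at 15 concentrations plus a combination mix of auranofin, camptothecin, doxorubicin, rubitecan and topotecan. Viability after 48hr was read by CellTiter-Glo luminescence.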

[5] = qHTS assay to identify small molecule inhibitors of chordoma cells - UCH-2 (AID 1259356); settings: UCH-2 chordoma viability, CellTiter-Glo ATP luminescence, 48 h; series mostly up to 46.1 µM
[6] = P-glycoprotein substrates identified in KB-8-5-11 adenocarcinoma cell line, qHTS therapeutic library screen (AID 1346987); settings: KB-8-5-11 (P-gp overexpressing) viability, CellTiter-Glo, 72 h; series mostly up to 44.5 µM; also: nearly all actives have a fitted effect of over 65% in size
How it was run: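 KB-8-5-11: colchicine-selected sub-line of KB-3-1 over-expressing P-gp; assay medium lacked colchicine. 72 h drug exposure at 37 degree C, CellTiter-Glo.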

[7] = qHTS Assay for Identifying Gametocytocidal Compounds (AID 743244);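 also: actives lower the fluorescent signal which means gametocytes are killed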; settings: P. falciparum 3D7 stage III-V gametocytes, alamarBlue, 72 h; max response: stronger effect = lower value
How it was run: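 In this qHTS viability screen, late-stage 3D7 gametocytes are incubated with compound for 72 h, then with alamarBlue for 24 h; reduced resorufin fluorescence marks killing.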
% is scaled to controls: 0 for no effect and ±100 for the full control effect.

CO
inactive: max response [1] -2.74% | max response [2] 1.36% | outcome [3] | Potency [4] | Potency [5] | Potency [6]

Nc1ccc(N=Nc2ccccc2)c(N)n1
inactive: max response [1] -11.4% and -26.2% | max response [7] -8.48% | max response [2] -23.5% and -25.3% | outcome [3] | Potency [4] | Potency [5] | Potency [6]

CN(CCO)CC(O)Cn1cnc2c1c(=O)n(C)c(=O)n2C (stereo unspecified) (tested in a mixture with another compound)
inactive: max response [1] 2.54% | max response [7] 2.62% | max response [2] -3.27% | outcome [3] | Potency [4] | Potency [5] | Potency [6]

CCc1ncnc2cc(OC)c(OC)cc12
inactive: max response [7] -4.33% | Potency [4] | Potency [5] | Potency [6]

CC[C@H]1OC(=O)[C@H](C)[C@@H](O[C@H]2C[C@@](C)(OC)[C@@H](O)[C@H](C)O2)[C@H](C)[C@@H](O[C@@H]2O[C@H](C)C[C@H](N(C)C)[C@H]2O)[C@](C)(O)C[C@@H](C)CN(C)[C@H](C)[C@@H](O)[C@]1(C)O
inactive: max response [1] -20.4% | max response [2] -7.47% | outcome [3] | Potency [4] | Potency [5] | Potency [6]

C[C@H](CCC(=O)O)[C@H]1CC[C@H]2[C@@H]3[C@H](O)C[C@@H]4C[C@H](O)CC[C@]4(C)[C@H]3C[C@H](O)[C@]12C
inactive: max response [1] 1.94% | max response [7] -6.23% | max response [2] -4.94% | outcome [3] | Potency [4] | Potency [5] | Potency [6]

CCCCCCCCCCCCCCCCCC(=O)OC[C@@H](O)[C@H]1OC[C@H](O)[C@H]1O
inactive: max response [1] -0.0548% | max response [7] -8.87% | max response [2] -11.8% | outcome [3] | Potency [4] | Potency [5] | Potency [6]

OCc1ccccc1
inactive: max response [1] -4.76% | max response [7] 0.478% | max response [2] 7.92% | outcome [3] | Potency [4] | Potency [5] | Potency [6]

C=CC(C)(O)CC/C=C(\C)CCC=C(C)C (stereo unspecified)
inactive: max response [1] 1.82% | max response [2] -7.81% | outcome [3] | Potency [4] | Potency [5] | Potency [6]

Cc1ncc[nH]1
inactive: max response [1] 2.15% | max response [7] 20% | max response [2] -10.6% | outcome [3] | Potency [4] | Potency [5] | Potency [6]

Oc1cccc(O)c1O
inactive: max response [1] -24.8% | max response [7] -2.15% | max response [2] -17.5% | outcome [3] | Potency [4] | Potency [5] | Potency [6]

CC(C)CCC[C@@H](C)[C@H]1CC[C@H]2[C@@H]3CC=C4C[C@@H](O)CC[C@]4(C)[C@H]3CC[C@]12C
inactive: max response [1] -4.46% | max response [7] -0.629% | max response [2] -8.56% | outcome [3] | Potency [4] | Potency [5] | Potency [6]

OCC(O)CO
inactive: max response [1] -6.54% and -5.61% | max response [7] 9.54% | max response [2] 1.91% and -2.54% | outcome [3] | Potency [4] | Potency [5] | Potency [6]

[O-][N+](=Nc1ccccc1)c1ccccc1
inactive: max response [1] -2.2% | max response [7] 18.6% | max response [2] -0.626% | outcome [3] | Potency [4] | Potency [5] | Potency [6]

OCl
inactive: max response [1] -6.58% | max response [7] 13.5% | max response [2] -19.9% | outcome [3] | Potency [4] | Potency [5] | Potency [6]

C/C=C/C=C/C(=O)O
inactive: max response [1] -1.45% | max response [7] -7.74% | max response [2] 0.0589% | outcome [3] | Potency [4] | Potency [5] | Potency [6]

COC(=O)c1ccccc1O
inactive: max response [1] 1.24% and 5.57% | max response [7] 3.79% | max response [2] -4.62% and -2.27% | outcome [3] | Potency [4] | Potency [5] | Potency [6]

H-RKDVY-OH
inactive: max response [7] -13.7% | Potency [4] | Potency [5] | Potency [6]

CC(O)CN(C)C (stereo unspecified)
inactive: max response [7] -6.61% | Potency [4] | Potency [5] | Potency [6]

O=C(O)c1cc(N=Nc2ccc(O)c(C(=O)O)c2)ccc1O
inactive: max response [7] 0.0283% | Potency [4] | Potency [5] | Potency [6]

CO/N=C(\C(=O)N[C@@H]1C(=O)N2C(C(=O)O)=CCS[C@H]12)c1csc(N)n1
inactive: max response [7] 5.71% | Potency [4] | Potency [5] | Potency [6]

CCCCCCCCCCCCCCCCCC[N+](C)(C)CCC[Si](OC)(OC)OC
inactive: max response [7] -8.48% | Potency [4] | Potency [5] | Potency [6]

CC(C)(C)NCC(O)c1ccc(O)c(CO)n1 (stereo unspecified)
inactive: max response [7] 6.55% | Potency [4] | Potency [5] | Potency [6]

O=C(O)/C=C/C(=O)Nc1ccc(S(=O)(=O)Nc2nccs2)cc1
inactive: max response [7] 0.278% | Potency [4] | Potency [5] | Potency [6]
